Test results from PubChem BioAssay (NCI).
Compounds without any hit were thinned out: in the full panel of roughly 83,000, 20% have a hit.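 Single-concentration screen, 48 h exposure, 96-well plates. Endpoint: percent growth. Below 10 = active.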 Activity calls are given as the source filed them.

What was measured:
Test in all cases: NCI-60 one-dose screen, 48 h (100 = growth as untreated, 0 = no growth, -100 = all killed)
Settings in all cases: 10 µM unless noted
NCI-H23 lung = tested on: NCI-H23 lung
NCI-H226 lung = tested on: NCI-H226 lung
NCI-H322M lung = tested on: NCI-H322M lung
HOP-62 NSCLC = tested on: HOP-62 NSCLC
NCI-H460 lung = tested on: NCI-H460 lung
HOP-92 NSCLC = tested on: HOP-92 NSCLC
NCI-H522 lung = tested on: NCI-H522 lung
A549/ATCC NSCLC = tested on: A549/ATCC NSCLC
786-0 renal = tested on: 786-0 renal
COLO 205 colon = tested on: COLO 205 colon
DU-145 prostate = tested on: DU-145 prostate
K-562 leukemia = tested on: K-562 leukemia
MALME-3M melanoma = tested on: MALME-3M melanoma
MDA-MB-231 breast = tested on: MDA-MB-231 breast
RXF 393 renal = tested on: RXF 393 renal
SF-268 CNS = tested on: SF-268 CNS
SF-295 CNS = tested on: SF-295 CNS
SF-539 CNS = tested on: SF-539 CNS
UACC-257 melanoma = tested on: UACC-257 melanoma
M14 melanoma = tested on: M14 melanoma

Measured: growth

CC(=O)OC[C@]12CC[C@H]3[C@@H](C[C@H]4O[C@]45CC=CC(=O)[C@]35C)[C@]1(O)CC[C@@]2(O)[C@@](C)(O)C1CC(C)=C(C)C(=O)O1 (stereo not given in full)
inactive: UACC-257 melanoma 13.7%
active: NCI-H23 lung -32.9% | NCI-H226 lung -28.5% | NCI-H322M lung -54.2% | HOP-62 NSCLC -34% | NCI-H460 lung -51.3% | HOP-92 NSCLC -34.6% | NCI-H522 lung -54.1% | A549/ATCC NSCLC 6.23% | 786-0 renal -19.6% | COLO 205 colon -35.7% | DU-145 prostate 7.44% | K-562 leukemia 5.58% | MALME-3M melanoma -58.4% | MDA-MB-231 breast -14.7% | RXF 393 renal -62.8% | SF-268 CNS -49.5% | SF-295 CNS -11.9% | SF-539 CNS -42.7% | M14 melanoma 2.6%

N#Cc1c(-c2ccccc2)cc(-c2ccccc2)n(CC(=O)NO)c1=O
active: NCI-H522 lung -70.9% | K-562 leukemia 6.26%
inactive: NCI-H23 lung 53.1% | NCI-H226 lung 38.9% | NCI-H322M lung 81.2% | HOP-62 NSCLC 71.2% | NCI-H460 lung 83% | HOP-92 NSCLC 32% | A549/ATCC NSCLC 54.4% | 786-0 renal 63.7% | COLO 205 colon 58.6% | DU-145 prostate 61% | MALME-3M melanoma 66% | MDA-MB-231 breast 42.8% | RXF 393 renal 27.9% | SF-268 CNS 52.5% | SF-295 CNS 63.5% | SF-539 CNS 63.9% | UACC-257 melanoma 67.5% | M14 melanoma 64.8%

Cc1ccc(C(=O)NCCCNc2nccc(-n3ccc4cccnc43)n2)cc1
inactive: NCI-H23 lung 102% | NCI-H226 lung 93.4% | NCI-H322M lung 91.6% | HOP-62 NSCLC 104% | NCI-H460 lung 109% | HOP-92 NSCLC 96.4% | NCI-H522 lung 88% | A549/ATCC NSCLC 93.4% | 786-0 renal 93.7% | COLO 205 colon 103% | DU-145 prostate 96.5% | K-562 leukemia 92.1% | MALME-3M melanoma 111% | MDA-MB-231 breast 104% | RXF 393 renal 102% | SF-268 CNS 94.7% | SF-295 CNS 96% | SF-539 CNS 99.2% | UACC-257 melanoma 107% | M14 melanoma 102%

COc1ccc(C2CC(c3ccc(OC)cc3OC)=NN2c2ccc(S(N)(=O)=O)cc2)cc1 (stereo not given)
inactive: NCI-H23 lung 90.7% | NCI-H226 lung 101% | NCI-H322M lung 94.4% | HOP-62 NSCLC 119% | NCI-H460 lung 87.3% | HOP-92 NSCLC 77.7% | NCI-H522 lung 63.7% | A549/ATCC NSCLC 59% | 786-0 renal 99.3% | COLO 205 colon 112% | DU-145 prostate 115% | K-562 leukemia 58.3% | MALME-3M melanoma 123% | MDA-MB-231 breast 110% | RXF 393 renal 82.4% | SF-268 CNS 161% | SF-295 CNS 88.5% | SF-539 CNS 103% | UACC-257 melanoma 77.3% | M14 melanoma 96.2%

Clc1cccc(-c2cc(-c3ccc4c(c3)OCCO4)[nH]n2)c1
inactive: NCI-H23 lung 40% [25 µM] | NCI-H226 lung 34.8% [25 µM] | NCI-H322M lung 37.2% [25 µM] | HOP-62 NSCLC 26.6% [25 µM] | NCI-H460 lung 12.1% [25 µM] | HOP-92 NSCLC 55.4% [25 µM] | A549/ATCC NSCLC 41.2% [25 µM] | 786-0 renal 56.8% [25 µM] | COLO 205 colon 11.9% [25 µM] | DU-145 prostate 38.8% [25 µM] | K-562 leukemia 12% [25 µM] | MALME-3M melanoma 35.4% [25 µM] | MDA-MB-231 breast 32.4% [25 µM] | SF-268 CNS 53.2% [25 µM] | SF-295 CNS 29% [25 µM] | SF-539 CNS 33.6% [25 µM] | UACC-257 melanoma 74% [25 µM] | M14 melanoma 25% [25 µM]
active: NCI-H522 lung 0.794% [25 µM] | RXF 393 renal 8.25% [25 µM]

C=C1c2nc3ccccc3n2C=C(c2ccc(Cl)cc2)N1Cc1ccccc1
inactive: NCI-H23 lung 73.4% | NCI-H226 lung 76.9% | NCI-H322M lung 96% | HOP-62 NSCLC 106% | NCI-H460 lung 88.2% | HOP-92 NSCLC 73.6% | NCI-H522 lung 66.3% | A549/ATCC NSCLC 70.6% | 786-0 renal 89.5% | COLO 205 colon 105% | DU-145 prostate 103% | K-562 leukemia 59.1% | MALME-3M melanoma 94.5% | MDA-MB-231 breast 85.4% | RXF 393 renal 65.7% | SF-268 CNS 90.3% | SF-295 CNS 89.8% | SF-539 CNS 96.4% | UACC-257 melanoma 75.4% | M14 melanoma 85.2%

COc1cc(-c2nc(-c3nc4ccc(Cl)cc4[nH]3)cc3c2[nH]c2ccccc23)cc(OC)c1OC
inactive: NCI-H23 lung 71.5% | NCI-H226 lung 73.2% | NCI-H322M lung 82.9% | HOP-62 NSCLC 83.7% | NCI-H460 lung 73.8% | HOP-92 NSCLC 51.8% | NCI-H522 lung 39.7% | A549/ATCC NSCLC 59.2% | 786-0 renal 81% | COLO 205 colon 84.6% | DU-145 prostate 86.8% | K-562 leukemia 54.1% | MALME-3M melanoma 92.7% | RXF 393 renal 63.5% | SF-268 CNS 68% | SF-295 CNS 61.3% | SF-539 CNS 67.3% | UACC-257 melanoma 100% | M14 melanoma 71.7%
active: MDA-MB-231 breast 4.62%
